Measurements as given in ChEMBL document CHEMBL4513155, “CO-ADD screening of University of Sydney (Australia) compounds” (2021).
Measured potencies and affinities stand elsewhere.

What was measured:
[1] = test system: Staphylococcus aureus; settings: Concentration 32 ug.mL-1; ASSAY_TEST Inhibition of Bacterial Growth; detection method Absorption (OD600); MEDIA CAMHB; plate type 384well; NBS; CORNING #3640; time 18 hr
[2] = test system: Escherichia coli; settings: Concentration 32 ug.mL-1; ASSAY_TEST Inhibition of Bacterial Growth; detection method Absorption (OD600); MEDIA CAMHB; plate type 384well; NBS; CORNING #3640; time 18 hr

Row | SMILES | Inhibition [1] [%] | Inhibition [2] [%]
1 | O.O=C1c2cccc3c(-n4cc(CN5CCCNCCN(Cc6cn(-c7ccc8c9c(cccc79)C(=O)N(CCCO)C8=O)nn6)CCCNCC5)nn4)ccc(c23)C(=O)N1CCCO.[Cl-].[Cl-].[Zn+2] | 7.81 | 6.15
2 | COC(COc1cncc2nnc(-c3ccc(C#N)cc3)n12)c1ccc(F)c(F)c1 (centres undefined) | -4.85 | 2.52
3 | Fc1ccc(CCOc2cncc3nnc(-c4ccc(Cl)cc4)n23)cc1F | -7.02 | -0.47
4 | CN(C)C(COc1cncc2nnc(-c3ccc(C#N)cc3)n12)c1ccc(F)c(F)c1 (centres undefined) | -0.93 | 3.93
5 | N#Cc1ccc(-c2nnc3cncc(OCC(O)c4ccc(F)c(F)c4)n23)cc1 (centres undefined) | -3.19 | 2.25
6 | Fc1ccc(CCOc2cncc3nnc(-c4ccc(C(F)(F)F)nc4)n23)cc1F | 6.53 | 1.6
7 | CCN1C(=O)c2cccc3c(-c4cn(CCN5CCCNCCN(CCn6cc([C@]7(O)CC[C@H]8[C@@H]9CCc%10cc(O)ccc%10[C@H]9CC[C@@]87C)nn6)CCCNCC5)nn4)ccc(c23)C1=O.OCCN1CCN(CCCN2c3ccccc3Sc3ccc(Cl)cc32)CC1.[O-][Cl+3]([O-])([O-])[O-].[O-][Cl+3]([O-])([O-])[O-].[Zn+2] | 38.05 | 0.56
